# Test results reported in the supplement of paper PMC11402862.
# Test system: PPARgamma LBD (GAL4 fusion)
# Test: luciferase reporter transactivation, fold of solvent control; higher = stronger receptor activation
# Conditions: HEK293T, exposure time: 24 h
# Procedure: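 HEK293T cells were transiently transfected with a GAL4-DBD fused to the ligand-binding domain of a human nuclear receptor (PPARα, PPARγ, PPARδ, FXR, LXRα, PXR, RARα or CAR), the GAL4-(UAS)5-TK firefly luciferase reporter and a Renilla luciferase normalisation plasmid. Cells were exposed to compound for 24 h in 0.5% DMSO. Firefly/Renilla luciferase was expressed as fold of the solvent control (=1). Values are the mean of 2-3 biological replicates; receptor agonists were used as positive controls.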
SMILES,luciferase reporter transactivation (concentration: 1 µM),luciferase reporter transactivation (concentration: 5 µM),luciferase reporter transactivation (concentration: 10 µM),luciferase reporter transactivation (concentration: 25 µM),luciferase reporter transactivation (concentration: 50 µM),luciferase reporter transactivation (concentration: 100 µM),luciferase reporter transactivation (concentration: 250 µM),luciferase reporter transactivation (concentration: 500 µM),luciferase reporter transactivation (concentration: 2.5 µM)
O=C(O)C(F)(F)C(F)(F)F [perfluoropropanoic acid],1.14,1.11,1.23,1.18,1.29,1.32,1.27,1.33,
NS(=O)(=O)C(F)(F)C(F)(F)C(F)(F)C(F)(F)C(F)(F)C(F)(F)C(F)(F)C(F)(F)F [perfluorooctane sulfonamide],0.722,1.08,1.01,,,1.18,,,1.1
